About 7,900 targets were measured; listed, in parts, are those with a hit and a random draw of the rest. About 0.6% of all pairs of compound and target were hits.
What follows are targets tested with CN(C)CC(=O)Nc1ccc2[nH]c(=O)c3ccccc3c2c1 (assay: log2 fold change, soluble protein after heating vs DMSO (PISA); higher = thermal stabilisation; K562 cells, 10 uM, 30 min; active = over 0.2 and 3.5 SD of the protein, either way, in both replicates (recomputed)).
In short: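 Aliquots of K562 cells (2×10^6 cells/mL) treated with 10 μM compound for 30 min were heated for 3 min over 48°C-58°C. After pooling and extraction in PBS with 0.5% NP-40 at 4°C, soluble protein from a 21,000xg, 90 min spin was quantified by TMTpro 16plex LC-MS/MS with channel sums equalised. Thermal stability is expressed against control samples, from duplicates, as a log2 fold change.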

Chain of UniProt Q8NCF5 (Q8NCF5 whole entry, looked up): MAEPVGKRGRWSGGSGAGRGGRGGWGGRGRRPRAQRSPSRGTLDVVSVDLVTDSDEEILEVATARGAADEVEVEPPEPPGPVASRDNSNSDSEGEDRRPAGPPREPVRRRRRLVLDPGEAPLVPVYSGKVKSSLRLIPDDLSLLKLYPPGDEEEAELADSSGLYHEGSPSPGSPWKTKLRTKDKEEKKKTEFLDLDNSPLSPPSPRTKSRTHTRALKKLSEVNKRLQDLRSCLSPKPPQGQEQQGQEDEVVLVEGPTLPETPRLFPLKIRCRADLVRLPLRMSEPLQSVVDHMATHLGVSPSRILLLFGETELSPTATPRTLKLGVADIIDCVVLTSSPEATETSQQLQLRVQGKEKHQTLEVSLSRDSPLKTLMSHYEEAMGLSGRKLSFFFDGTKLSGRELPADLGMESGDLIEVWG
Chain of UniProt Q9Y314 (Q9Y314 whole entry, looked up): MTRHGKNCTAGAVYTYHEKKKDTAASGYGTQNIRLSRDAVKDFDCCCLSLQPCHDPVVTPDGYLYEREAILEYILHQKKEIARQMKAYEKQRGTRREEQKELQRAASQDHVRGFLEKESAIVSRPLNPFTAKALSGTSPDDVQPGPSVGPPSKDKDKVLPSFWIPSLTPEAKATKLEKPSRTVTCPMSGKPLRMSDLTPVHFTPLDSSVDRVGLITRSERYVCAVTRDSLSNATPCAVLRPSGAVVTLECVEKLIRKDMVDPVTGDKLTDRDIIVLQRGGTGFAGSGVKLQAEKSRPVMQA
Chain of UniProt P11586 (P11586 whole entry, looked up): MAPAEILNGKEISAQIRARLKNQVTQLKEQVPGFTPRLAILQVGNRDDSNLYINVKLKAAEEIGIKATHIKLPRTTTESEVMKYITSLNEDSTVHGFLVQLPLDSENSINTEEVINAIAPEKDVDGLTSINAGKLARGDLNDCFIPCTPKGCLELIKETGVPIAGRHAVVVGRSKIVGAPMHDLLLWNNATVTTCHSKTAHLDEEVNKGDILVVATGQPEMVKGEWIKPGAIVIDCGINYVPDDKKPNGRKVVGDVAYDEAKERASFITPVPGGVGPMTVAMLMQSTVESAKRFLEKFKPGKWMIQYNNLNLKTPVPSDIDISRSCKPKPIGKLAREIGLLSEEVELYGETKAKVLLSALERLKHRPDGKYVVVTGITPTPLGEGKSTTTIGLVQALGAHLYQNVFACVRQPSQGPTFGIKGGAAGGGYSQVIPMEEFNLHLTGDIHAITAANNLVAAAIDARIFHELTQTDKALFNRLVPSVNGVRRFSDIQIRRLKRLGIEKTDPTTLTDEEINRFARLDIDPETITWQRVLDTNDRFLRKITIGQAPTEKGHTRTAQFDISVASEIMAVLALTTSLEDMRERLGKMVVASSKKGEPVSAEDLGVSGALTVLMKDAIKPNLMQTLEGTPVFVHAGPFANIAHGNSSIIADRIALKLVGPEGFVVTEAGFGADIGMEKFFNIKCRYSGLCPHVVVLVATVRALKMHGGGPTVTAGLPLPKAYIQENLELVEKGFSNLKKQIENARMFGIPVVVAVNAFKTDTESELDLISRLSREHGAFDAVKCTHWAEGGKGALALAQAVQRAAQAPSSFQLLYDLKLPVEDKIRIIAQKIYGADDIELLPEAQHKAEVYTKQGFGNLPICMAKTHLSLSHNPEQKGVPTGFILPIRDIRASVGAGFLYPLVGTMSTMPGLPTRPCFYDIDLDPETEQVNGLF
Chain of UniProt Q92692 (Q92692 whole entry, looked up): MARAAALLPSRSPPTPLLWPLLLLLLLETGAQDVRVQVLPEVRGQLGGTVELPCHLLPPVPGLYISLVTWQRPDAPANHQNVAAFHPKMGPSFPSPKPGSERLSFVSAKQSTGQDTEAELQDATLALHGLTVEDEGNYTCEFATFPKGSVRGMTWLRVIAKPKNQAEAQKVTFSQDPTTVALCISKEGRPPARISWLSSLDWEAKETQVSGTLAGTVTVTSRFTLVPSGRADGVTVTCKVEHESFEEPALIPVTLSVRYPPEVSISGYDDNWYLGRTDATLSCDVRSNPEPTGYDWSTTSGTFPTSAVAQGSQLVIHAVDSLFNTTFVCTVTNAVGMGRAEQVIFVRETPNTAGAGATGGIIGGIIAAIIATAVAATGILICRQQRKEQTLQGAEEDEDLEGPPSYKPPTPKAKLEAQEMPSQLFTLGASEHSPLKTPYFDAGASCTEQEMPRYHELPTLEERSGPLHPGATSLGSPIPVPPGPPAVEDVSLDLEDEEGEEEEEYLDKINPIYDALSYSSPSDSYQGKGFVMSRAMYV
Chain of UniProt P19338 (P19338 whole entry, looked up): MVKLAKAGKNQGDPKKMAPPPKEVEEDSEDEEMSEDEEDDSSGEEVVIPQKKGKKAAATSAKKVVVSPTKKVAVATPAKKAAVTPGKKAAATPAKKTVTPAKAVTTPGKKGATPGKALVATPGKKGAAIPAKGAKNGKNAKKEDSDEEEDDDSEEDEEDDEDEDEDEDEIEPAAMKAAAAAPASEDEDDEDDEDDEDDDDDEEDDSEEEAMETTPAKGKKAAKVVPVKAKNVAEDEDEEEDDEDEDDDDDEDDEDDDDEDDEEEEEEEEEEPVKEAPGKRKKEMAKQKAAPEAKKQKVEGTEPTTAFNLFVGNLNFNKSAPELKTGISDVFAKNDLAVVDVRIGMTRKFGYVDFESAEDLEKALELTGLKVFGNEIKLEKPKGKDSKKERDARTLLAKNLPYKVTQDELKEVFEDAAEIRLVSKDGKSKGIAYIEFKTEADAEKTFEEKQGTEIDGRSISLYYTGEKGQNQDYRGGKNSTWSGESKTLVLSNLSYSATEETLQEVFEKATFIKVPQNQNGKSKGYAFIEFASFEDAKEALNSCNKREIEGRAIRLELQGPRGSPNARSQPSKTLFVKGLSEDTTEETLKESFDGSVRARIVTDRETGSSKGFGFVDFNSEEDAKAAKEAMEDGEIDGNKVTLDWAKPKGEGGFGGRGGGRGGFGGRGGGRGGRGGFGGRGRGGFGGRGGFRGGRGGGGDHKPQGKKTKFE
Chain of UniProt P49757 (P49757 whole entry, looked up): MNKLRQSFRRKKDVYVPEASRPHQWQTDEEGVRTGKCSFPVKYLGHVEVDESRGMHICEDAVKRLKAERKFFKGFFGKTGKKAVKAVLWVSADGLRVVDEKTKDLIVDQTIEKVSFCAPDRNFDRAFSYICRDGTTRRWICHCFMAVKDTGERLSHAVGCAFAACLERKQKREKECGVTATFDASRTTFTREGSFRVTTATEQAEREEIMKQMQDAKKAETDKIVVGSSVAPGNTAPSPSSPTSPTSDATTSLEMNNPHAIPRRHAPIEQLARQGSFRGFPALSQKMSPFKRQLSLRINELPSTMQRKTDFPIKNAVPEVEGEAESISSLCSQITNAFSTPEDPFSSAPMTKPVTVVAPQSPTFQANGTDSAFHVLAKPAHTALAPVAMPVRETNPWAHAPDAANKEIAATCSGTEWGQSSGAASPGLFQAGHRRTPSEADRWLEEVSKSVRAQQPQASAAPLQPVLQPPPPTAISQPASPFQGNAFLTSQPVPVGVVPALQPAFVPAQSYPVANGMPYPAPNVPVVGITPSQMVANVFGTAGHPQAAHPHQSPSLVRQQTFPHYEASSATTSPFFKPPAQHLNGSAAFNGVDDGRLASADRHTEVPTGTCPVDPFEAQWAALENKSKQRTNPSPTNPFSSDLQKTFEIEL
Chain of UniProt P57740 (P57740 whole entry, looked up): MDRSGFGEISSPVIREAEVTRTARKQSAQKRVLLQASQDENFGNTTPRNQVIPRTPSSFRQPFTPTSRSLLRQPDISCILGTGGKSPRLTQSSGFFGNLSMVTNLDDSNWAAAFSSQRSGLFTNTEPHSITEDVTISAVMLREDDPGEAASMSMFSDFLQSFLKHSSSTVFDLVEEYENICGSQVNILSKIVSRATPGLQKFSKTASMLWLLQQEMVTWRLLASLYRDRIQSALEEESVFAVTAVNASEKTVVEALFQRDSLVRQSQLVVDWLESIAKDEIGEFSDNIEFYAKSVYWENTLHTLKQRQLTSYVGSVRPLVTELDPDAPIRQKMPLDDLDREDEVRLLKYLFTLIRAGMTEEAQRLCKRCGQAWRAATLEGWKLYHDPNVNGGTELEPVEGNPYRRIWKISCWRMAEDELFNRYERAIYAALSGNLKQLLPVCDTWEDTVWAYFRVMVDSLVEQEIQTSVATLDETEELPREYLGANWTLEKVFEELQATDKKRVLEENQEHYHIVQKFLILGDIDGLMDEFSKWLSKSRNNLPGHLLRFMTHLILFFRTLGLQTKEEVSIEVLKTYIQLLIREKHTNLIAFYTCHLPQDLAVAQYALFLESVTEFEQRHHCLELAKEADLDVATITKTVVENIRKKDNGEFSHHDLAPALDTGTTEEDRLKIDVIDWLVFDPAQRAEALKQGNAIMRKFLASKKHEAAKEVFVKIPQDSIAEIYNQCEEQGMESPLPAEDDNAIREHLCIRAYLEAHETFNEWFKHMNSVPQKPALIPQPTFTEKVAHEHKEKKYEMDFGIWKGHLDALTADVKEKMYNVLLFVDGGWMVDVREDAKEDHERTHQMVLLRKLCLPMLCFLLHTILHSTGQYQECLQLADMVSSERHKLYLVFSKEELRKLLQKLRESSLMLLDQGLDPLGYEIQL
Chain of UniProt Q8WVJ2 (Q8WVJ2 whole entry, looked up): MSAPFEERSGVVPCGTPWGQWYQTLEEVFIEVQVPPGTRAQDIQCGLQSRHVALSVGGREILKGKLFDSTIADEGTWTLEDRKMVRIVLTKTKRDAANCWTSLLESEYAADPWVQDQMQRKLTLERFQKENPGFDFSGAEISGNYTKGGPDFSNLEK
Chain of UniProt O00483 (O00483 whole entry, looked up): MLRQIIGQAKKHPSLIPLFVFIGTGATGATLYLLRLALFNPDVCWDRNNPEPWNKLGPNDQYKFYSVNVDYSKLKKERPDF

log2 fold change, inactive:
NUDCD2 (UniProt Q8WVJ2) 0.081
NA, A0A096LPI6 -0.002
NAP1L1 (UniProt P55209) 0.013
NCL (UniProt P19338) -0.06
NUP107 (UniProt P57740) -0.048
MRPL46 (UniProt Q9H2W6) 0.014
MRPS22 (UniProt P82650) 0.004
MSTO1 (UniProt Q9BUK6) 0.071
NOL11 (UniProt Q9H8H0) -0.005
NFYC (UniProt Q13952) 0.041
MTMR14 (UniProt Q8NCE2) 0.001
NISCH (UniProt Q9Y2I1) 0.02
NAPG (UniProt Q99747) 0.048
NDUFA4 (UniProt O00483) -0.039
NUMB (UniProt P49757) -0.024
MRPS18B (UniProt Q9Y676) 0.041
NUP85 (UniProt Q9BW27) -0.004
MTHFD1 (UniProt P11586) 0.051
NOSIP (UniProt Q9Y314) 0.196
NECTIN2 (UniProt Q92692) -0.028
NUP205 (UniProt Q92621) 0.032
NFATC2IP (UniProt Q8NCF5) 0.048
NRF1 isoform 4 (UniProt Q16656) 0.08
MRPS12 (UniProt O15235) -0.103
